{
  "source": "the supplement of paper PMC11732987",
  "about": "“Enantioselective OTUD7B fragment discovery through chemoproteomics screening and high-throughput optimisation” (Communications Chemistry, 2025)",
  "data": [
    {"compound": "ClCC(=O)NC1(CCCC1)C#N", "assay": "log2 ratio of Biotin-Ahx-Ub-VS probe labelling (compound/DMSO); higher = less target engagement, active = hit call of the paper (q ≤ 0.05, log2 ratio ≤ -1)", "conditions": "compound concentration: 50uM; treatment time: 3 h", "protocol": "(§1)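 Round 2 competitive ABPP in HEK293T lysate. Compounds were tested at 50 and 200 µM for 3 h, followed by Biotin-Ahx-Ub-VS enrichment and diaPASEF LC-MS/MS. Values are the average log2 ratio (compound/DMSO) from an unpaired t-test (n=3 treated, n=26 DMSO).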", "values": [
      {"target": "OTUD4 (UniProt Q01804)", "sequence (Q01804 whole entry)": "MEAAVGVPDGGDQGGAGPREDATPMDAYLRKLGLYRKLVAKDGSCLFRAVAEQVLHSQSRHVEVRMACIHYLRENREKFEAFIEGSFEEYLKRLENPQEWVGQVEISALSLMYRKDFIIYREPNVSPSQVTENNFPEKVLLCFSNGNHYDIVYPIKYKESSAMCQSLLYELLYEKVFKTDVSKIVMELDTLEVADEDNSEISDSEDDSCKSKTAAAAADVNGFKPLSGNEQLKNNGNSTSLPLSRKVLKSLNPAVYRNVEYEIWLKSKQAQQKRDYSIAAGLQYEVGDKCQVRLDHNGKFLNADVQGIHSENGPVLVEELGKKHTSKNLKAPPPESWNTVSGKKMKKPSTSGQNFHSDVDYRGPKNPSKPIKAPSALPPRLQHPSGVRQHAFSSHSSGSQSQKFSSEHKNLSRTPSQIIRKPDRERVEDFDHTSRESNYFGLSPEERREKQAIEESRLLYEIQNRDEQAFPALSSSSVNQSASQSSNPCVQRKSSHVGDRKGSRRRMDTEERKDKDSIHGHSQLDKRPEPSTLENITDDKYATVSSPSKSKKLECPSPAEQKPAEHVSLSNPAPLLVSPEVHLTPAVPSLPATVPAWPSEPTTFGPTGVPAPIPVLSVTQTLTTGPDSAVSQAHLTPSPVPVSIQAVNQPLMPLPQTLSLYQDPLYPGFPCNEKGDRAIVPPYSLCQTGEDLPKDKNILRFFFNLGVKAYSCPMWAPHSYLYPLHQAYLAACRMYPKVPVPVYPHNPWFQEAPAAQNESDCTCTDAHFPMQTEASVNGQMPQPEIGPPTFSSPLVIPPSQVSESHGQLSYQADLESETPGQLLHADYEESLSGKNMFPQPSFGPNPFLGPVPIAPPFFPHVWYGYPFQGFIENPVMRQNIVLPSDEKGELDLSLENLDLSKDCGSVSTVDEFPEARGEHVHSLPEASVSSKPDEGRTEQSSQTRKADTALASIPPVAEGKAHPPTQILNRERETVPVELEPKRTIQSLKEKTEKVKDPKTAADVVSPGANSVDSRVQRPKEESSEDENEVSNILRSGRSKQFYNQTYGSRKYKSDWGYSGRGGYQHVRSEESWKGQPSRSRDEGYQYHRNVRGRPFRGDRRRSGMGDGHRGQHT", "log2 ratio of Biotin-Ahx-Ub-VS probe labelling": "-1.46 (active)"},
      {"target": "USP42 (UniProt Q9H9J4)", "log2 ratio of Biotin-Ahx-Ub-VS probe labelling": "-0.155 (inactive)"},
      {"target": "YOD1 (UniProt Q5VVQ6)", "sequence (Q5VVQ6 whole entry)": "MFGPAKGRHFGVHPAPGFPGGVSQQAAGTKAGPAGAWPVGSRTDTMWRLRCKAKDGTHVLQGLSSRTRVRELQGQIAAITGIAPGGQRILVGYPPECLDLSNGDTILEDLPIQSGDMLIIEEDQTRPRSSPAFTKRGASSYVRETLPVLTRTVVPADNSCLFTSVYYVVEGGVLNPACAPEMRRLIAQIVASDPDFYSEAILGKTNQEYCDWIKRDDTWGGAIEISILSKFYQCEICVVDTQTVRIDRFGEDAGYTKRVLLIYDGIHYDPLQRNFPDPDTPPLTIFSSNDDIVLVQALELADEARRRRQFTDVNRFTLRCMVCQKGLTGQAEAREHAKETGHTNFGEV", "log2 ratio of Biotin-Ahx-Ub-VS probe labelling": "-0.0389 (inactive)"},
      {"target": "UniProt Q9UGI0", "log2 ratio of Biotin-Ahx-Ub-VS probe labelling": "-0.46 (inactive)"},
      {"target": "VCPIP1 (UniProt Q96JH7)", "log2 ratio of Biotin-Ahx-Ub-VS probe labelling": "-0.312 (inactive)"},
      {"target": "USP28 (UniProt Q96RU2)", "log2 ratio of Biotin-Ahx-Ub-VS probe labelling": "0.02 (inactive)"},
      {"target": "USP4 (UniProt Q13107)", "sequence (Q13107 whole entry)": "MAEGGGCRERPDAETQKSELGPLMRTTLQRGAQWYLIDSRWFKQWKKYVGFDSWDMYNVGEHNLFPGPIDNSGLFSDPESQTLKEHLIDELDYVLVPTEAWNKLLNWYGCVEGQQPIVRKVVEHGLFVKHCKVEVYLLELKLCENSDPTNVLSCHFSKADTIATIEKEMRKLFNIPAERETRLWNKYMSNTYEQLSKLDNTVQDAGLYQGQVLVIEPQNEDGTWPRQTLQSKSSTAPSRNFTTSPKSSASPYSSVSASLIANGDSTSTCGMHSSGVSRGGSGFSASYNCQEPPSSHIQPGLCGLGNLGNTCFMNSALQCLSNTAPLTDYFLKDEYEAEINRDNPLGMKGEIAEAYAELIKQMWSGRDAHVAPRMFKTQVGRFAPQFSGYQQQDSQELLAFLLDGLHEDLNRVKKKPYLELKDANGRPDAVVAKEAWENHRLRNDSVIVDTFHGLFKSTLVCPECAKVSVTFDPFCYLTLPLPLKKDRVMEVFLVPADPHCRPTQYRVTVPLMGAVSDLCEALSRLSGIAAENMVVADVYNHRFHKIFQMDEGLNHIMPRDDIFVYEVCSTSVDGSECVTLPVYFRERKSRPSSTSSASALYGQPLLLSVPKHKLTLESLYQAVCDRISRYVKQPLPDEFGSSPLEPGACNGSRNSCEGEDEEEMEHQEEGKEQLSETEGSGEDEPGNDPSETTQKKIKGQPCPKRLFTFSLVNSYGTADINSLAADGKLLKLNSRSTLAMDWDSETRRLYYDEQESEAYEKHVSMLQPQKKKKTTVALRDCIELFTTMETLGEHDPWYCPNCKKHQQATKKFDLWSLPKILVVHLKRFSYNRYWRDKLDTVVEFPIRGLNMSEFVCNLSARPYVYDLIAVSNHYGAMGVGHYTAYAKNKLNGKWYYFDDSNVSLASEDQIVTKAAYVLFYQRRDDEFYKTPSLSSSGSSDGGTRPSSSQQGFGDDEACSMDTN", "log2 ratio of Biotin-Ahx-Ub-VS probe labelling": "-0.0435 (inactive)"},
      {"target": "ALG13 (UniProt Q9NP73)", "log2 ratio of Biotin-Ahx-Ub-VS probe labelling": "-0.154 (inactive)"},
      {"target": "UniProt Q9P2H5", "sequence (Q9P2H5 whole entry)": "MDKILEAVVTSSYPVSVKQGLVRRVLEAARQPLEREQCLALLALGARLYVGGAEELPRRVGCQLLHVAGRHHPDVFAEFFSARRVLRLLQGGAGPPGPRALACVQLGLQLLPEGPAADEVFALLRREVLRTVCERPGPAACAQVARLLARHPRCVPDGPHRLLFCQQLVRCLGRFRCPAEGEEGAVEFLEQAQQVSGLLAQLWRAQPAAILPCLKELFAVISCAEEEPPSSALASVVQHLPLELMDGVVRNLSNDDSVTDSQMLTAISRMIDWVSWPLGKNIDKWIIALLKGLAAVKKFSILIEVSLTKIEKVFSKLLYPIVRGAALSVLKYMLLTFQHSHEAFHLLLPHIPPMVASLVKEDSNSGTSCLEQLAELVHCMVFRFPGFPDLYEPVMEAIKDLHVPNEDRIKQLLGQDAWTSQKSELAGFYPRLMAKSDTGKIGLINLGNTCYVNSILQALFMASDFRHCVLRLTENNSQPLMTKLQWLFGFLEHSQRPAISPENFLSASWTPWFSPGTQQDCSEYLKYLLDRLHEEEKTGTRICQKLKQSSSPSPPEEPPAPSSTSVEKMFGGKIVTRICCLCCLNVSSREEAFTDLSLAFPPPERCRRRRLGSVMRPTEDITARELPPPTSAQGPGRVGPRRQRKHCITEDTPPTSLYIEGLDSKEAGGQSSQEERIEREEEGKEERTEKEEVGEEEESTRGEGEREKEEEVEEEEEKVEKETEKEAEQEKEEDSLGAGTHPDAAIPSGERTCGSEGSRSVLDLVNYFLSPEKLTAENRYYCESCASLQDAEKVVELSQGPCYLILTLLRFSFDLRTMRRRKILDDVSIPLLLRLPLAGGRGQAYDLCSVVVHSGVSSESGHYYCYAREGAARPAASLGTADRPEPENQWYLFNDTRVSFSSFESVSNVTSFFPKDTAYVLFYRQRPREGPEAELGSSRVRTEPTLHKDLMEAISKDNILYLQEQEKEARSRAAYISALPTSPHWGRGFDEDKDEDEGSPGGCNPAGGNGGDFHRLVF", "log2 ratio of Biotin-Ahx-Ub-VS probe labelling": "-0.223 (inactive)"},
      {"target": "UCHL3 (UniProt P15374)", "log2 ratio of Biotin-Ahx-Ub-VS probe labelling": "-0.252 (inactive)"},
      {"target": "PSMD7 (UniProt P51665)", "sequence (P51665 whole entry)": "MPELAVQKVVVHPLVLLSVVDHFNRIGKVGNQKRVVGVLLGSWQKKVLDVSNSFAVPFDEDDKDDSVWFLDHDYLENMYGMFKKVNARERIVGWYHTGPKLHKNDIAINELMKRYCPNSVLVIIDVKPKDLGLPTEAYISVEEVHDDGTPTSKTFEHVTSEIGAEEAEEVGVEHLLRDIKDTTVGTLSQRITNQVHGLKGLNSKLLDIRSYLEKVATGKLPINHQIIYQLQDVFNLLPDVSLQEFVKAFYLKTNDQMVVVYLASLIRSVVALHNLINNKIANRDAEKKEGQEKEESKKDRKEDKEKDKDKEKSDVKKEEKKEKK", "log2 ratio of Biotin-Ahx-Ub-VS probe labelling": "-1.2 (inactive)"},
      {"target": "MINDY4 (UniProt Q4G0A6)", "log2 ratio of Biotin-Ahx-Ub-VS probe labelling": "-0.742 (inactive)"},
      {"target": "USP34 (UniProt Q70CQ2)", "log2 ratio of Biotin-Ahx-Ub-VS probe labelling": "-0.504 (inactive)"},
      {"target": "UniProt P51784", "log2 ratio of Biotin-Ahx-Ub-VS probe labelling": "0.0618 (inactive)"},
      {"target": "USP19 (UniProt O94966)", "log2 ratio of Biotin-Ahx-Ub-VS probe labelling": "-0.227 (inactive)"},
      {"target": "OTUD6B (UniProt Q8N6M0)", "sequence (Q8N6M0 whole entry)": "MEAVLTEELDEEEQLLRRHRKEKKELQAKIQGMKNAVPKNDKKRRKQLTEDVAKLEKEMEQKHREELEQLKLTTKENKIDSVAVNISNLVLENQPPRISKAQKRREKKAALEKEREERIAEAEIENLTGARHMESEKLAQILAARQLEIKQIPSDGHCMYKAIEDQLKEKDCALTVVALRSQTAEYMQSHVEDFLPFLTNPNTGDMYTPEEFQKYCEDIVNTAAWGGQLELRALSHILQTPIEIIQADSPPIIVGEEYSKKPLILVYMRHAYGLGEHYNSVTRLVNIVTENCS", "log2 ratio of Biotin-Ahx-Ub-VS probe labelling": "-0.241 (inactive)"},
      {"target": "OTUD7B (UniProt Q6GQQ9)", "sequence (Q6GQQ9 whole entry)": "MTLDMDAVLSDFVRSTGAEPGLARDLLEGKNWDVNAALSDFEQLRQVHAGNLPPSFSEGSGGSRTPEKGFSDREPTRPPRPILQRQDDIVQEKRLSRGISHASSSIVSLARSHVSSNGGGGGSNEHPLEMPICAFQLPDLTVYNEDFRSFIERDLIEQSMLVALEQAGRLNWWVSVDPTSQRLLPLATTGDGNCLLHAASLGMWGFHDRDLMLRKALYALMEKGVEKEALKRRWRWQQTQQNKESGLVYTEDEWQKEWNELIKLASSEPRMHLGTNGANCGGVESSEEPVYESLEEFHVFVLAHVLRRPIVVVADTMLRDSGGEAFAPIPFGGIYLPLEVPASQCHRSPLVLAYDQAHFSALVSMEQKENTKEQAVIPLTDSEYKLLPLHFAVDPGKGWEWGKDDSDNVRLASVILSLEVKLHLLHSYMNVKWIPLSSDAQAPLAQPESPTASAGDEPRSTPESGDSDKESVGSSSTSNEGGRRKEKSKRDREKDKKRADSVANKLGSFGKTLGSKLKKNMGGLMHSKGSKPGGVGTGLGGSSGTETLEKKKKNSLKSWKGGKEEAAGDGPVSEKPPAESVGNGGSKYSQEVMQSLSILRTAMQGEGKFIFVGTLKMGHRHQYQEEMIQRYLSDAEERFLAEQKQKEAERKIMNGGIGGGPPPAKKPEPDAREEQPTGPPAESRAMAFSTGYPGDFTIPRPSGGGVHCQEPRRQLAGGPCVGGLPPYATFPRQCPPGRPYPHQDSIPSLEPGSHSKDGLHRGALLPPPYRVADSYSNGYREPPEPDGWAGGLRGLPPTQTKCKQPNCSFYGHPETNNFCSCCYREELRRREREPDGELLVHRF", "log2 ratio of Biotin-Ahx-Ub-VS probe labelling": "-1.16 (active)"},
      {"target": "USP7 (UniProt Q93009)", "log2 ratio of Biotin-Ahx-Ub-VS probe labelling": "-0.163 (inactive)"},
      {"target": "BAP1 (UniProt Q92560)", "log2 ratio of Biotin-Ahx-Ub-VS probe labelling": "-1.04 (active)"},
      {"target": "UniProt Q70EL2", "log2 ratio of Biotin-Ahx-Ub-VS probe labelling": "-0.267 (inactive)"}
    ]},
    {"compound": "ClCC(=O)NC1(CCCC1)C#N", "assay": "log2 ratio of Biotin-Ahx-Ub-VS probe labelling (compound/DMSO); higher = less target engagement, active = hit call of the paper (q ≤ 0.05, log2 ratio ≤ -1)", "conditions": "compound concentration: 200uM; treatment time: 3 h", "protocol": "as §1", "values": [
      {"target": "OTUD4 (UniProt Q01804)", "log2 ratio of Biotin-Ahx-Ub-VS probe labelling": "-1.76 (active)"},
      {"target": "USP42 (UniProt Q9H9J4)", "log2 ratio of Biotin-Ahx-Ub-VS probe labelling": "-0.0948 (inactive)"},
      {"target": "YOD1 (UniProt Q5VVQ6)", "log2 ratio of Biotin-Ahx-Ub-VS probe labelling": "0.0083 (inactive)"},
      {"target": "UniProt Q9UGI0", "log2 ratio of Biotin-Ahx-Ub-VS probe labelling": "0.243 (inactive)"},
      {"target": "VCPIP1 (UniProt Q96JH7)", "log2 ratio of Biotin-Ahx-Ub-VS probe labelling": "-0.217 (inactive)"},
      {"target": "USP28 (UniProt Q96RU2)", "log2 ratio of Biotin-Ahx-Ub-VS probe labelling": "-0.257 (inactive)"},
      {"target": "USP4 (UniProt Q13107)", "log2 ratio of Biotin-Ahx-Ub-VS probe labelling": "-0.588 (inactive)"},
      {"target": "ALG13 (UniProt Q9NP73)", "log2 ratio of Biotin-Ahx-Ub-VS probe labelling": "0.381 (inactive)"},
      {"target": "UniProt Q9P2H5", "log2 ratio of Biotin-Ahx-Ub-VS probe labelling": "-0.102 (inactive)"},
      {"target": "UCHL3 (UniProt P15374)", "log2 ratio of Biotin-Ahx-Ub-VS probe labelling": "-0.294 (inactive)"},
      {"target": "PSMD7 (UniProt P51665)", "log2 ratio of Biotin-Ahx-Ub-VS probe labelling": "-0.91 (inactive)"},
      {"target": "MINDY4 (UniProt Q4G0A6)", "log2 ratio of Biotin-Ahx-Ub-VS probe labelling": "0.517 (inactive)"},
      {"target": "USP34 (UniProt Q70CQ2)", "log2 ratio of Biotin-Ahx-Ub-VS probe labelling": "-0.364 (inactive)"},
      {"target": "UniProt P51784", "log2 ratio of Biotin-Ahx-Ub-VS probe labelling": "0.0228 (inactive)"},
      {"target": "USP19 (UniProt O94966)", "log2 ratio of Biotin-Ahx-Ub-VS probe labelling": "-0.0992 (inactive)"},
      {"target": "OTUD6B (UniProt Q8N6M0)", "log2 ratio of Biotin-Ahx-Ub-VS probe labelling": "-0.219 (inactive)"},
      {"target": "OTUD7B (UniProt Q6GQQ9)", "log2 ratio of Biotin-Ahx-Ub-VS probe labelling": "-3.09 (active)"},
      {"target": "USP7 (UniProt Q93009)", "log2 ratio of Biotin-Ahx-Ub-VS probe labelling": "-0.0621 (inactive)"},
      {"target": "BAP1 (UniProt Q92560)", "log2 ratio of Biotin-Ahx-Ub-VS probe labelling": "-2.81 (active)"},
      {"target": "UniProt Q70EL2", "log2 ratio of Biotin-Ahx-Ub-VS probe labelling": "0.248 (inactive)"}
    ]}
  ]
}
